In the library only some 5.1% were active in any assay of this set; here they are far more common.
PNC assembly inh – perinucleolar compartment assembly inhibition; PC3M PTB-GFP, PNC prevalence imaging, 16 h; hits give low values; activity change (PNC), negative = inhibition, % at 10 µM; hit rate 3.1% among 140,000;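 active means readout at or below -70, meaning at least 70% loss of cells showing the perinucleolar compartment, a nuclear body marking cancer cells; inconclusive means readout between -30 and a set limit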;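 further: plate controls were DMSO wells for no effect and camptothecin positive control wells for full effect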
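Read-out is percentage of cells bearing a perinucleolar compartment, from automated 20x imaging of fixed, Hoechst-stained PC3M PTB-GFP cells. Cells were seeded 4 h, then exposed 16 h to compound (23 nl of library stock) in duplicate plates.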
Tau fibril ThT – inhibitors of human tau fibril formation, thioflavin T binding. P10636. recombinant tau K18 P301L, heparin-induced fibrillization, ThT fluorescence. Potency, µM (top dose mostly 57.4 µM), for inactives: at the highest dose activity, negative = inhibition, most hits filed as inhibitors. hit rate 2.1% among 270,000. AID 1460; further: potency means the concentration at half of the fitted maximal effect; nearly all actives have a fitted effect of over 55% in size
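Heparin-induced (20 uM) aggregation of recombinant human K18 P301L tau, 15 uM unlabeled with 0.24 uM labeled, pH 7 acetate buffer, 6 hr at 37 C with compound. Fibrils quantified by 30 uM ThT fluorescence after 1 hr ambient incubation.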
JMJD2E inh – inhibitors of human JMJD2E histone demethylase | B2RXH2 | JMJD2E catalytic domain, FDH-coupled NADH fluorescence (FDH is formaldehyde dehydrogenase) | Potency, µM (highest dose often 57.1 µM), without a hit: at the top dose activity change, negative = inhibition, usual class: inhibitors | hit rate 1.6% among 230,000 | AID 2147; active means well fitted inhibition curve with a large enough effect, not every such curve was filed as active; inconclusive means small, poorly fitted or top-dose-only effect, or another doubt; inactive means no such curve, though single readings can be large or run the other way;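 further: potency means the concentration at half of the fitted maximal effect; 0% = wells with enzyme and -100% = buffer wells without enzyme; nearly all actives have a fitted effect of over 50% in size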
Target sequence (B2RXH2 1-337 limits assumed): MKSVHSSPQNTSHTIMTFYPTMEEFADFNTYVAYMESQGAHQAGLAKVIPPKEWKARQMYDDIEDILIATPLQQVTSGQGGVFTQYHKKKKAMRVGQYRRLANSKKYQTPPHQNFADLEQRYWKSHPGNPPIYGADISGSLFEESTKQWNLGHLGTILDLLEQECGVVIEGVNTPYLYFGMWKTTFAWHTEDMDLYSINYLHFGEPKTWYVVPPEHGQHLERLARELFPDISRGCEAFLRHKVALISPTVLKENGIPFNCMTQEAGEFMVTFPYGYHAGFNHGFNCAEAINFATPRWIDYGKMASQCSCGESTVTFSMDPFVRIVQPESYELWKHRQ
Tau FP inhib – tau fibrillization inhibition (FP) | AID 1468 | K18 P301L tau heparin fibrillization, Alexa594 FP, 6 h | Potency, µM (doses to about 57.7 µM), for the others: at the top dose activity, negative = inhibition, most hits filed as inhibitors | hit rate 0.39% among 280,000; further: potency means the concentration at half of the fitted maximal effect; nearly all actives have a fitted effect of over 55% in size
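Quantitative HTS format: compounds meet 15 uM recombinant K18 P301L tau and Alexa 594-tau tracer in 100 mM sodium acetate pH 7; 20 uM heparin triggers fibrillization at 37 C over 6 hr; FP gives the signal.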
NPSR antagonist – antagonists of human neuropeptide S receptor cAMP signaling; Q6W5P4; CHO-NPSR cells, cAMP TR-FRET, antagonist mode; Potency, µM (series often up to 38.3 µM), inactives show at the top dose activity change, negative = inhibition, usual class: inhibitors; hit rate 1% among 220,000; further: potency means the concentration at half of the fitted maximal effect; nearly all actives have a fitted effect of over 50% in size
Target sequence (Q6W5P4 whole entry, looked up): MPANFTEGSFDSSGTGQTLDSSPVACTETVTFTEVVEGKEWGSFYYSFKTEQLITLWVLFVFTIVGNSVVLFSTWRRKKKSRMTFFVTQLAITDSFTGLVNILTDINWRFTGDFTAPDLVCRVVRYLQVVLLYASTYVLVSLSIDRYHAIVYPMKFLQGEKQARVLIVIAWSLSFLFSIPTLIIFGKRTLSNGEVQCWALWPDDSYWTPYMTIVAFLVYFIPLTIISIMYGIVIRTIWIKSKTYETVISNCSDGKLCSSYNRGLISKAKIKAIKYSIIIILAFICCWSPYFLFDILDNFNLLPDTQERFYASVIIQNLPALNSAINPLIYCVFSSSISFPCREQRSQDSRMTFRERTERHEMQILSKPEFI
Tau fluor cs – counter-screen for tau fibril formation inhibitors; tau K18 P301L (four-repeat tau fragment) Alexa594 fluorescence, heparin fibrillization; Potency, µM (titrated, usually from 57.7 µM), for inactives: at the highest dose activity change, negative = decrease; hit rate 0.93% among 280,000; AID 1463; further: potency means the concentration at half of the fitted maximal effect; nearly all actives have a fitted effect of over 55% in size
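Human K18 P301L tau (15 uM unlabeled plus 0.24 uM Alexa 594-labeled, final) in 100 mM sodium acetate pH 7 was mixed with compound and 20 uM heparin and incubated 6 hr at 37 C.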
The depositor's hits bear a star; [ ] = remark or other dose. Unless noted, the call rests on the fitted dose curve; in most records, active means well fitted curve in the direction sought with a large enough effect; inconclusive means small, poorly fitted or top-dose-only effect, or another doubt; inactive means no such curve, though single readings can be large; an effect the other way counts as inactive or inconclusive. Unless noted, on the % scale 0 is the no-effect control and ±100 the full control effect.

Results for COc1cccc(F)c1C(C[N+](=O)[O-])c1c(N)n(C)c(=O)n(C)c1=O (stereo unspecified) ?
JMJD2E inh: 11.3%; Tau FP inhib: 19.0%; NPSR antagonist: 6.31µM*; Tau fluor cs: -8.7%

What do the screens show for `CC(=O)C1=C(C)NC(SCC(=O)c2ccc(F)cc2)=C(C#N)C1c1ccco1` (stereo unspecified)?
PNC assembly inh: -19.3; Tau fibril ThT: 15.8µM*; JMJD2E inh: -24.2%; Tau FP inhib: -4.9%; NPSR antagonist: -16.7%[46.1 µM]; Tau fluor cs: inconclusive

What do the screens show for `O=C(NCCCN1CCCCCC1)c1ccc2c(c1)sc1nc(-c3ccccc3)cn12`?
Tau fibril ThT: 2.6%; Tau FP inhib: -12.3%; Tau fluor cs: -0.3%

How did COC1=C(c2ccccc2)C(=O)c2ccccc2C1=O do in these assays?
PNC assembly inh: 20.4; Tau fibril ThT: inconclusive; JMJD2E inh: -19.3%; Tau FP inhib: 2.7%; NPSR antagonist: inconclusive; Tau fluor cs: -21.9%

What do the screens show for `Cc1ccc(S(=O)(=O)NC(=O)O[C@@H]2C(=O)c3cc(Br)ccc3O[C@H]2c2ccc3c(c2)OCO3)cc1`?
Tau fibril ThT: inconclusive; JMJD2E inh: 1.3%; Tau FP inhib: -2.8%; Tau fluor cs: -9.6%

Results for CCOc1ccccc1/C=N/NC(=O)Cc1csc(Nc2cccc(C(F)(F)F)c2)n1 ?
PNC assembly inh: 8.6; Tau fibril ThT: -16.6%; JMJD2E inh: -17.1%; Tau FP inhib: 11.3%; NPSR antagonist: -18.8%[46.1 µM]; Tau fluor cs: 20µM*[quencher]

Results for COc1ccc(Cl)cc1NC(=O)CCS(=O)(=O)c1cccc2nonc12 ?
Tau fibril ThT: -4.4%; Tau FP inhib: -1.7%; Tau fluor cs: -21.2%

Results for Cc1ccc(NC(=O)CSc2nc3ccccc3c3nc(CCc4c(C)n[nH]c4C)nn23)c(C)c1 ?
Tau fibril ThT: inconclusive; Tau FP inhib: -11.1%; Tau fluor cs: 3.2%

How did CCC(=O)Oc1c(C(=O)CC)cc2c(C)cc(=O)oc2c1C do in these assays?
PNC assembly inh: inconclusive; Tau fibril ThT: -11.6%; JMJD2E inh: 3.4%; Tau FP inhib: -8.3%; NPSR antagonist: 6.3%; Tau fluor cs: -7.8%

How did O=C(CSCc1nc2ccccc2[nH]1)Nc1ccc2ccccc2c1 do in these assays?
PNC assembly inh: 0.3; Tau fibril ThT: 22.4µM*; JMJD2E inh: inconclusive; Tau FP inhib: inconclusive; NPSR antagonist: -9.4%[46.1 µM]; Tau fluor cs: inconclusive

Results for CC(C)(CNC(=O)c1sc2cc(F)ccc2c1Cl)N1CCOCC1 ?
PNC assembly inh: -91.8*; Tau fibril ThT: -1.5%; JMJD2E inh: -14.3%; Tau FP inhib: 12.5%; NPSR antagonist: 1.6%; Tau fluor cs: 3.3%

How did CN1CCc2c(sc(/N=C/c3cccs3)c2C(N)=O)C1 do in these assays?
PNC assembly inh: inconclusive; Tau fibril ThT: 14.1µM*; JMJD2E inh: inconclusive; Tau FP inhib: inconclusive; NPSR antagonist: inconclusive; Tau fluor cs: -12.5%

How did FC(F)(F)c1nc2ccccc2nc1N/N=C\c1ccccc1 do in these assays?
PNC assembly inh: 47.0; Tau fibril ThT: 14.1µM*; JMJD2E inh: inconclusive; Tau FP inhib: 0.6%; NPSR antagonist: inconclusive; Tau fluor cs: inconclusive

Results for CCCCNC(=O)Nc1ccccc1C(=O)NCCC ?
PNC assembly inh: -100.0*; Tau fibril ThT: 0.8%; JMJD2E inh: -27.4%; Tau FP inhib: -0.5%; NPSR antagonist: 4.9%[46.1 µM]; Tau fluor cs: -1.0%

What do the screens show for `CCOc1ccccc1CNC(=O)CCc1c(C)nn(-c2ccc(N3CCCC3)nn2)c1C`?
Tau fibril ThT: -6.6%; Tau FP inhib: -15.7%; Tau fluor cs: -12.7%

What do the screens show for `CC1=C(c2ccc(Cl)cc2)S(=O)(=O)N=C1N1CCN(c2cccc(C)c2)C(C)C1` (stereo unspecified)?
Tau fibril ThT: inconclusive; Tau FP inhib: 12.0%; Tau fluor cs: -16.5%

How did CC(=O)NC1=C(NC2CCS(=O)(=O)C2)C(=O)c2ccccc2C1=O (stereo unspecified) do in these assays?
PNC assembly inh: -28.4; Tau fibril ThT: 11.9%; JMJD2E inh: 7.7%; Tau FP inhib: 6.6%; NPSR antagonist: 19.0%; Tau fluor cs: 8.1%

Results for O=C(CCc1ccccc1)NC(NC(=S)Nc1cccc(Cl)c1)C(Cl)(Cl)Cl (stereo unspecified) ?
PNC assembly inh: -118.9*; Tau fibril ThT: 9.6%; JMJD2E inh: -5.3%; Tau FP inhib: 14.1µM*; NPSR antagonist: -19.0%; Tau fluor cs: -0.2%

What do the screens show for `Cn1nc(-c2ccc(Cl)cc2)nc2c(=O)n(C)c(=O)nc1-2`?
PNC assembly inh: 37.9; Tau fibril ThT: 8.91µM*; JMJD2E inh: inconclusive; Tau FP inhib: inconclusive; NPSR antagonist: 1µM*; Tau fluor cs: -16.5%

Results for Cc1ccc(-n2c(C)cc(-c3csc(N)n3)c2C)cc1 ?
PNC assembly inh: 29.5; Tau fibril ThT: inconclusive; JMJD2E inh: 1.1%; Tau FP inhib: -2.7%; NPSR antagonist: -23.2%; Tau fluor cs: -24.2%

What do the screens show for `C=CCc1cccc(/C=N/NC(=O)c2ccccc2Br)c1O`?
Tau fibril ThT: 1.0%; JMJD2E inh: 25.1µM*; Tau FP inhib: inconclusive; NPSR antagonist: -47.5%; Tau fluor cs: inconclusive

What do the screens show for `CCN(Cc1ccccc1)S(=O)(=O)c1ccc(F)c(C(=O)Nc2ccc(C(C)C)cc2)c1`?
Tau fibril ThT: 1.2%; Tau FP inhib: -14.4%; Tau fluor cs: -15.2%

What do the screens show for `O=C(NCc1ccco1)c1ccc2nc3sc4c(c3c(=O)n2c1)CCCC4`?
PNC assembly inh: 21.8; Tau fibril ThT: 14.1µM*; JMJD2E inh: inconclusive; Tau FP inhib: 22.4µM*; NPSR antagonist: 10µM*; Tau fluor cs: -22.0%

How did C(=N\Nc1nc(-c2cccnc2)nc2ccccc12)/c1ccccc1 do in these assays?
Tau fibril ThT: -9.5%; JMJD2E inh: inconclusive; Tau FP inhib: -8.6%; NPSR antagonist: -16.6%; Tau fluor cs: inconclusive

How did CC(C)(C)Nc1nc(OCC(F)(F)F)nc(OCC(F)(F)F)n1 do in these assays?
PNC assembly inh: -107.1*; Tau fibril ThT: -0.1%; JMJD2E inh: 3.0%; Tau FP inhib: -7.7%; NPSR antagonist: -12.8%[46.1 µM]; Tau fluor cs: -4.5%

Results for C=CC(C1=CC(=O)C(OC)=CC1=O)c1ccc(OC)cc1 (stereo unspecified) ?
Tau fibril ThT: 15.8µM*; JMJD2E inh: inconclusive; Tau FP inhib: inconclusive; Tau fluor cs: inconclusive

What do the screens show for `CCC(CO)Nc1ccc(-c2nn(C)c(=O)c3ccccc23)cc1[N+](=O)[O-]` (stereo unspecified)?
Tau fibril ThT: 25.1µM*; JMJD2E inh: 1.4%; Tau FP inhib: 9.6%; NPSR antagonist: -38.4%; Tau fluor cs: -20.0%
